In ChEMBL document CHEMBL3988442, “University of Dundee, Small-Polar-MMV Screening Library” (2021):
For some of these results: Entries with a potency or affinity are not part of this list.

Assays:
Design in all cases: scale not given: direction of the effect not stated beside the values
[1] = molecular target: Protein translocase subunit SecA (Escherichia coli (strain K12)) (UniProt P10408); experiment: Assay to Identify E. coli SecA ATPase Inhibitors; format: functional; details: 30 µM
[2] = molecular target: T1, Ubiquitin-activating enzyme e1, putative (Leishmania donovani (strain BPK282A1)) (UniProt E9BSI1); experiment: Leishmania donovani Ubiquitin Activating Enzyme (LdE1); format: functional; details: 30 µM
T1 sequence (whole entry): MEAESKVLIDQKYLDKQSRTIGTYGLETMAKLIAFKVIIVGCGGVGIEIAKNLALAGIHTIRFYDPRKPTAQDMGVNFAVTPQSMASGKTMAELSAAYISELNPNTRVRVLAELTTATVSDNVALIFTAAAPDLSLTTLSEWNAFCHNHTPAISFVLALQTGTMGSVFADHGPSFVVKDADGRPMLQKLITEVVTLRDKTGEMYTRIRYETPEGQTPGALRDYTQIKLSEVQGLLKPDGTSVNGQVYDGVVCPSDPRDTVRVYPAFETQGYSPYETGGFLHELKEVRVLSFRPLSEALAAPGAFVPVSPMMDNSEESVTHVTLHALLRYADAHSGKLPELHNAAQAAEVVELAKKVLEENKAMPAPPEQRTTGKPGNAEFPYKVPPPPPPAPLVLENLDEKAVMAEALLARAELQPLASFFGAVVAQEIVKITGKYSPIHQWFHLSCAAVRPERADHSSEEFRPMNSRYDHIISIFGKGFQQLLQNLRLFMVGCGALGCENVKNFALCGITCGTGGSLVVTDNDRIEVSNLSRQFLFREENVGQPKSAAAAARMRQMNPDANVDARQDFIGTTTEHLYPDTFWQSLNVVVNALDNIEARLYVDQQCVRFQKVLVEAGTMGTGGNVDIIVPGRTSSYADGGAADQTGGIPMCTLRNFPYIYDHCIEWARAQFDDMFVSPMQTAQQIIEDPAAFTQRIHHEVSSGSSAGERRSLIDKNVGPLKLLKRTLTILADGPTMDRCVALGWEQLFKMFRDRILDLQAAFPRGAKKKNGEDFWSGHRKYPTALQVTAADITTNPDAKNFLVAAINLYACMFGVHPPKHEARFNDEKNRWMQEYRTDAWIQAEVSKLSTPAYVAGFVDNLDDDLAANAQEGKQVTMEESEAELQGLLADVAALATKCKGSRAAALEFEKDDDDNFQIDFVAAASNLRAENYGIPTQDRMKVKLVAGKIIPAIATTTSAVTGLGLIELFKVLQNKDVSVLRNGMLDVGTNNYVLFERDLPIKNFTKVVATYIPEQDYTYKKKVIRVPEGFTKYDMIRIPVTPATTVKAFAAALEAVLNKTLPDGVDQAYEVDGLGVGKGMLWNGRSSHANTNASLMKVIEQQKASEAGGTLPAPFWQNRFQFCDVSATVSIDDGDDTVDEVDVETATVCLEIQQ

[3] = molecular target: AMP-activated protein kinase, AMPK (Homo sapiens) (UniProt P54646+O43741+P54619+Q9UGJ0+Q9Y478+Q13131+Q9UGI9); experiment: AMP-dependent Kinase enzyme assay. An in vitro enzyme assay that detects ADP turnover that is directly proportional to AMPK activity. This uses naive AMPK that is activated during the assay with MK-8722; format: functional; details: 30 µM
[4] = molecular target: Sialic acid-binding Ig-like lectin 9 (Homo sapiens) (UniProt Q9Y336); experiment: Hs-Siglec9 ALPHAscreen SOP 20170721; details: 10 µM
Sequence of Sialic acid-binding Ig-like lectin 9 (Homo sapiens) (Q9Y336 whole entry): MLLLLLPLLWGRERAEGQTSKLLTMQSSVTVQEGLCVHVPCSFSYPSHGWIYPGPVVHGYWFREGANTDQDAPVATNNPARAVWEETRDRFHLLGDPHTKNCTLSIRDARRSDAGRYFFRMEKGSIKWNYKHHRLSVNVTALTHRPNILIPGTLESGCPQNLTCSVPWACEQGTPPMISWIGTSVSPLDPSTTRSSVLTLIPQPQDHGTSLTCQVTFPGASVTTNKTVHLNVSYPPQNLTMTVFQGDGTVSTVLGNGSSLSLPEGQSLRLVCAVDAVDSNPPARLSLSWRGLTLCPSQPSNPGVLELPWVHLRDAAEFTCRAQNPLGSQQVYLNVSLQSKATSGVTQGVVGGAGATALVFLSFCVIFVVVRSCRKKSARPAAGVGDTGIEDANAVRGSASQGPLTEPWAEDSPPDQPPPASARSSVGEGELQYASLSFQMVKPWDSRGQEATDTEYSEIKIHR

Trypanosoma cruzi = experiment: Trypanosoma cruzi phosphomannomutase and mannose-1-phosphate guanylyltransferase assay; format: functional; details: 10 µM
[5] = molecular target: T2, Arginase-2, mitochondrial (Homo sapiens) (UniProt P78540); experiment: in vitro enzyme assay to detect the production of urea directly proportional to the activity of Arginase II; format: functional; details: 33.3 µM; also: in the data most compounds retested in dose-response had high values
T2 sequence (whole entry): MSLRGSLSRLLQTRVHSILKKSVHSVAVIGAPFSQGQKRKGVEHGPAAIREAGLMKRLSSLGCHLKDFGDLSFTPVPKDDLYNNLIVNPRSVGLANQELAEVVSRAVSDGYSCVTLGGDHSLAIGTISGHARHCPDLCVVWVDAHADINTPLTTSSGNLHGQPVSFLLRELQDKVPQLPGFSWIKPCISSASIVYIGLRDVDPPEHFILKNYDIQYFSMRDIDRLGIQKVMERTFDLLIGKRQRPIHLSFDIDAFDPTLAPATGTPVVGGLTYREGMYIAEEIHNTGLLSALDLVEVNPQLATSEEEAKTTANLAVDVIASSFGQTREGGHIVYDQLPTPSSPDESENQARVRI

[6] = molecular target: T3, Proteasome subunit beta (Trypanosoma cruzi) (UniProt O96673); experiment: Trypanosoma cruzi proteasome chymotrypsin-like activity (TcProtChymo) assay.; also: in the data most compounds retested in dose-response had high values; format: functional; details: 9.37 µM
T3 sequence (whole entry): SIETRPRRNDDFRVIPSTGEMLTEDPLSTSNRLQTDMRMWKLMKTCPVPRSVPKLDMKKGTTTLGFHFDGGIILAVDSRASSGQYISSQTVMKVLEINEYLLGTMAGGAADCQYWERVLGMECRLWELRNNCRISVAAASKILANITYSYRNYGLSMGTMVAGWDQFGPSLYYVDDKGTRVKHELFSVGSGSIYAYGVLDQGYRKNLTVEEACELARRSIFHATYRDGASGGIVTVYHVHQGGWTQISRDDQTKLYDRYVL

Homo sapiens = organism: Homo sapiens; experiment: To identify inhibition of the IFN signalling (Jak-Stat) pathway via expression of an eGFP reporter gene under the control of an IFN-stimulated response element (ISRE) containing MxA promoter.; format: functional; details: 30 µM
[7] = molecular target: T4, Tyrosyl-tRNA synthetase, putative (Trypanosoma cruzi (strain CL Brener)) (UniProt Q4DSP6); experiment: Trypanosoma cruzi tyrosyl tRNA synthetase (TcYRS) _High Tyrosine SOP; format: functional; details: 30 µM; also: in the data most compounds retested in dose-response had high values
T4 sequence (whole entry): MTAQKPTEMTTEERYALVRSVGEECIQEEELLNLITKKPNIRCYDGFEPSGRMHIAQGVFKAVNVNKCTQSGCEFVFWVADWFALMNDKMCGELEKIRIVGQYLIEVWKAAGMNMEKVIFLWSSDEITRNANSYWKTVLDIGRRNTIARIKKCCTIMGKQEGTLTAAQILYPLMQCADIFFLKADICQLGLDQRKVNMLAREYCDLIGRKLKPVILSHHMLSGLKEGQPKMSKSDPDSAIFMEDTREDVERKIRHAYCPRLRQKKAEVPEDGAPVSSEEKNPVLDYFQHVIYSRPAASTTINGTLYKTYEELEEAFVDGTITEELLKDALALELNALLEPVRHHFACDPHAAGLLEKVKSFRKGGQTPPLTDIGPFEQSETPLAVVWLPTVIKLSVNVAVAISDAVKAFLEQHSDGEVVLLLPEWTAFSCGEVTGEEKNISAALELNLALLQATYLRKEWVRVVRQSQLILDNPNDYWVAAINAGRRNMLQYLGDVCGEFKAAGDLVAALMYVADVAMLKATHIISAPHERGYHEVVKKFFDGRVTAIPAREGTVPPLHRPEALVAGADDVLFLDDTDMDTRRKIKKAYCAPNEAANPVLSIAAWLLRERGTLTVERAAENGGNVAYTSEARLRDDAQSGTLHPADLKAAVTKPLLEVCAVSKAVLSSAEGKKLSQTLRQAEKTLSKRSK

[8] = molecular target: T4, Tyrosyl-tRNA synthetase, putative (Trypanosoma cruzi (strain CL Brener)); experiment: Trypanosoma cruzi tyrosyl tRNA synthetase (TcYRS) SOP; format: functional; details: 30 µM
[9] = molecular target: Chromo domain-containing protein 1 (Saccharomyces cerevisiae (strain ATCC 204508 / S288c) (Baker's yeast)) (UniProt P32657); experiment: ScCHD-1 Enzyme Inhibition Assay; format: functional; details: 30 µM; also: in the data most compounds retested in dose-response had high values
Sequence of Chromo domain-containing protein 1 (Saccharomyces cerevisiae (strain ATCC 204508 / S288c) (Baker's yeast)) (P32657 whole entry, the tested form may be a part): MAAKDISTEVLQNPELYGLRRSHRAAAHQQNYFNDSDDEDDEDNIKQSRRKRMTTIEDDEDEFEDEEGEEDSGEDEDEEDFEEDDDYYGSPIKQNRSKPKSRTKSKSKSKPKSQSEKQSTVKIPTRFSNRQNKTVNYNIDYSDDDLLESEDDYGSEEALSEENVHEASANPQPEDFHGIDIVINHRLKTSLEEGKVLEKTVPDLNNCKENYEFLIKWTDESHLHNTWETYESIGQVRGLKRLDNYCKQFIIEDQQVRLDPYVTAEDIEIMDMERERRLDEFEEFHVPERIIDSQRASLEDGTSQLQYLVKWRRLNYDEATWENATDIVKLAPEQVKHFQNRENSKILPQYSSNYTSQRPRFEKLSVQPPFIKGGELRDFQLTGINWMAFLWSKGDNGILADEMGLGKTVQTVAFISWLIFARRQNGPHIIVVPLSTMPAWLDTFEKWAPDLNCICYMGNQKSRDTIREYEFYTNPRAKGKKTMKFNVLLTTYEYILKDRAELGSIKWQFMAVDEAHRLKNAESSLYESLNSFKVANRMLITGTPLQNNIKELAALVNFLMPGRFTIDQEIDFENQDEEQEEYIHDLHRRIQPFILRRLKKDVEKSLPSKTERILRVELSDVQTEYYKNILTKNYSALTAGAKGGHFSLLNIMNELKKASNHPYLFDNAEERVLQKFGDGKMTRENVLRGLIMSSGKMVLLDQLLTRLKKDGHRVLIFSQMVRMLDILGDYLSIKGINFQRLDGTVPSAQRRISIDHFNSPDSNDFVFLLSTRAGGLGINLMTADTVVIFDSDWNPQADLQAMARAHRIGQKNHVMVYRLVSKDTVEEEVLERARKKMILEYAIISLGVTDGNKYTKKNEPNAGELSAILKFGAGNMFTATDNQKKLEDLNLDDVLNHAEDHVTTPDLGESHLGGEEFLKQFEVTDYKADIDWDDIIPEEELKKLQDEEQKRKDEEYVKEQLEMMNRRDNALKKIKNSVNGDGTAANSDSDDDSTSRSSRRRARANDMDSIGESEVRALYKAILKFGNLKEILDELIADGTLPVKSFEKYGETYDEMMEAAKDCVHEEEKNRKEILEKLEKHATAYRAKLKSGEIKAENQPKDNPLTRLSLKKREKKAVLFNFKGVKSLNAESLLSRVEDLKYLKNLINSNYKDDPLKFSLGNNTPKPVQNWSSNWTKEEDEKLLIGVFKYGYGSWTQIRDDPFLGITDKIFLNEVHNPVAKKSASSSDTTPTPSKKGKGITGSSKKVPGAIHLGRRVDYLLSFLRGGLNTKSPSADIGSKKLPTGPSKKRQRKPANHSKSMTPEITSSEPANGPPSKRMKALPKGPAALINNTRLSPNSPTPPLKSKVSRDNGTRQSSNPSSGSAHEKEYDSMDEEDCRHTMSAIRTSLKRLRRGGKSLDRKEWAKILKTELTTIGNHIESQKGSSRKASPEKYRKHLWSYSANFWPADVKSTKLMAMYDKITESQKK

Sequence of Protein translocase subunit SecA (Escherichia coli (strain K12)) (P10408 whole entry): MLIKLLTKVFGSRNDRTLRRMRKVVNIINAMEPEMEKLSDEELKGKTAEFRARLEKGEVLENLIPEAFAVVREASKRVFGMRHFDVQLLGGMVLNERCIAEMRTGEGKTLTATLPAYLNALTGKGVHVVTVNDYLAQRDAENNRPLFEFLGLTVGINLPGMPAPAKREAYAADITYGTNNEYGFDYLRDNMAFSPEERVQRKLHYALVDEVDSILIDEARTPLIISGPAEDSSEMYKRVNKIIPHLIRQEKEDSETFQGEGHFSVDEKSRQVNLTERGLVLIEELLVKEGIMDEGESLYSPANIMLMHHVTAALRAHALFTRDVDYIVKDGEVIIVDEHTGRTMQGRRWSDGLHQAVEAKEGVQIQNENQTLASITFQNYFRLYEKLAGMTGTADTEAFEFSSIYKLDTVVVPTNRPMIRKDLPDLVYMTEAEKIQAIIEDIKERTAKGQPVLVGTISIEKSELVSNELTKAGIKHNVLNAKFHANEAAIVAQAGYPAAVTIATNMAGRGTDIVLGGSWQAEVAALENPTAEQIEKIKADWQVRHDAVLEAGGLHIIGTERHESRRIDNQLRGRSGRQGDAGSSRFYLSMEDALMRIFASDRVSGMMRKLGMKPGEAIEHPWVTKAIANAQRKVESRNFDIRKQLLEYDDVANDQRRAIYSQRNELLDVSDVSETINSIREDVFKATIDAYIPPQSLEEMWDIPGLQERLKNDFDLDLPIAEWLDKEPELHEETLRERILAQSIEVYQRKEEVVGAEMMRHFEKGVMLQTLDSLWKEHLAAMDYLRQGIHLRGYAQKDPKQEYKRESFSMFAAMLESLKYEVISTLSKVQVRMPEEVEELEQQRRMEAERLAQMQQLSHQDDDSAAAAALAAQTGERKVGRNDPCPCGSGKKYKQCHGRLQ

SMILES | Percent Effect [1] [%] | Percent Effect [2] [%] | Percent Effect [3] [%] | Percent Effect [4] [%] | Percent Effect (Trypanosoma cruzi) [%] | Percent Effect [5] [%] | Percent Effect [6] [%] | Percent Effect (Homo sapiens) [%] | Percent Effect [7] [%] | Percent Effect [8] [%] | Percent Effect [9] [%]
O=C(Nc1ccc(F)cc1)N1C[C@H]2C[C@H](C(=O)N3CCOCC3)[C@@H](C1)O2 | -1.74 | 7.79 | 3.92 | 3.78 | 0.493 | 4.52 | 2.44 | 29.3 | 4.23 | 14.1 | -6.94
c1cnn(CC2CCCN2c2ncnc3sccc23)c1 (configuration not stated) | -5.43 | -2.7 | 2.65 | 6.51 | -2.14 | 3.14 | -1.44 | 66.4 | 2.97 | -25.6 | 11.4
COCCNC(=O)[C@H]1C[C@@H]2CCN(c3nncs3)C[C@H]2O1 | -0.719 | -8.11 | 6.18 | -4.67 | -1.37 | 1.67 | -0.254 | 7 | 5.94 | 6.1 | 1.42
O=C(NCc1ccccn1)c1nnn(-c2ccc(Br)cc2)n1 | -3.5 | 18.2 | -2.49 | -2.46 | 1.68 | -5.81 | 13.2 | 16.1 | 5.29 | 11.5 | -12.6
Cc1cc(N2CCN(C(=O)c3cc(Cl)c[nH]3)CC2)nc(N)n1 | 0.0114 | 8.22 | -3.11 | 13.8 | 5.36 | -2.4 | 15.3 | 17.5 | 10.4 | 13.6 | -0.523
CCOCCCn1c(NC(=O)c2cnn(C)c2)nc2ccccc21 | -5.81 | 5.2 | 2.7 | 15 | -1.69 | -1.07 | 2.37 | 11.1 | 6.8 | 14.6 | -2.58
NC(=O)NCC1CCCCN1C(=O)c1cccc(C(F)(F)F)c1 (configuration not stated) | -6.54 | 21.1 | -2.74 | 13.3 | 4.95 | -6.47 | 2.79 | -1.19 | 5.42 | 16.1 | -9.06
COc1ccccc1CNC(=O)Cn1ncc2c1c(C)nn2C | -2.51 | 6.67 | 1.32 | 6.52 | -7.86 | -15 | 12.8 | -0.504 | 5.29 | 7.69 | -9.43
Cn1nc(C2CCN(C(=O)Cc3cccc(F)c3)CC2)c2cccnc21 | -2.77 | -6.76 | 12.2 | 3.61 | 4.35 | -0.232 | 6.71 | 14.9 | 1.07 | 6.49 | -3.75
Cc1nn(C)c(C)c1C1COCCN1C(=O)c1ccccc1 (configuration not stated) | -2.83 | 5.2 | -2.73 | 2.06 | 6.74 | 3.2 | -1.01 | 7.76 | 2.91 | 12.2 | 11.3
CCc1ncc2c(n1)CN(Cc1nnc(C)o1)CC2 | -0.796 | 2.74 | -74 | 3.02 | 6.07 | 6.82 | 4.26 | -5.4 | 4.3 | 7.5 | -6.64
Cc1ccc(CC2CCCN2CC(=O)NCc2cccnc2)cc1 (configuration not stated) | -4.01 | 2.63 | 5.21 | 3.98 | 1.66 | -5.92 | 14.1 | -8.66 | 4.25 | 13 | -4.98
COc1cc(N2C[C@@H]3COC[C@]3(COc3ccc(C#N)cn3)C2)ncn1 | -3.38 | 13.5 | 2.34 | 2.33 | 4.01 | 9.24 | 12.6 | 35.9 | 4.32 | 7.69 | 1.63
Cc1nc(N2CCN(C)CC2)ncc1C(=O)N1CC(C)(C)C(C)(O)C1 (configuration not stated) | -0.364 | 2.7 | 6.69 | -5.09 | -9.09 | -8.19 | 13 | 11.1 | 0 | -16.1 | 103
O=C(N[C@@H]1CN(Cc2ccc3c(c2)OCO3)[C@@H]2CCCO[C@@H]21)C1CC1 | -7.03 | 0 | -0.94 | 0.764 | -5.99 | -55 | 13.2 | 4.07 | 1.04 | -60 | -2.23
Oc1cc(CCC2CCCCN2)cc(-c2ccncc2)c1 (configuration not stated) | -5.49 | 0 | -8.16 | 0.305 | -3.92 | 0.909 | 20.1 | 1.09 | 2.15 | 7.5 | -3.03
O=C(NCc1ccco1)[C@H]1C[C@H]2OCC[C@H]2N(S(=O)(=O)C2CC2)C1 | -3.9 | 8 | -0.23 | 14.7 | -2.7 | -26.7 | 8.38 | -14 | -1.04 | 15 | -8.9
